# Measurements: PubChem BioAssay
# A number with no mark means an inactive call. The source made the active and inactive calls.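 The calls were made as follows, unless noted: active = growth inhibition above 50% at the single 2 µM test dose, taken to imply half-maximal potency below 2 µM; inactive = the rest.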
# Experiment: antimalarial activity against Dd2 strain (AID 2302);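 also: 0% = DMSO untreated growth and 100% = chloroquine plus artemisinin killed control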
# Conditions: P. falciparum Dd2 in RBCs, LDH growth readout, 72 h; at 2 µM; hits give high values
row,SMILES,growth inhibition
1,O=C(Nc1ccc2nccc(N3CCN4CCC[C@H]4C3)c2c1)c1ccc(Cl)c(Cl)c1,98% (active)
2,NC(=O)c1cccc(C(=O)Nc2cccc(-c3ccc(-c4nc5ccccc5[nH]4)s3)c2)c1,69% (active)
3,COc1ccc(CCNCCCCCCNCCc2ccc(-c3ccccc3)cc2)cc1OC,35%
4,CC(ON1C(N)=NC(N)=NC1(C)C)c1ccccc1 (stereo not given),58% (active)
5,CC(C)CCN1CCC(Oc2cccc(NC(=O)c3ccc(C(F)(F)F)cc3)c2)CC1,6%
6,CCc1cn2c3c(cc(C(=O)N[C@@H](Cc4ccccc4)[C@H](O)CNC4CC4)cc13)N(CC)S(=O)(=O)CC2,99% (active)
7,Cc1cccc2[nH]c(-c3ccc(-c4cccc(NC(=O)C(C)CN(C)C)c4)s3)nc12 (stereo not given),69% (active)
8,CCn1c(C(C)C)cc2c3c(N)nc(N)nc3ccc21,-2%
9,COc1ccc(NC(=O)Nc2cccc(-c3ccc(-c4nc5c(C)cccc5[nH]4)s3)c2)cc1,32%
10,C=C(C)C1CC=C(CN2CCC(N3CCc4cc(NC(=O)c5cc(C)on5)ccc43)C2)CC1 (stereo not given),95% (active)
11,O=C(Nc1ccccc1Cl)c1cc2ccccc2cc1O,72% (active)
12,CCCCN1CCN(Cc2cccc(NC(=O)c3ccc(Cl)c(Cl)c3)c2)CC1,24%
13,c1cn(-c2ccc(CNc3nccc(Nc4ccc(OCCN5CCOCC5)cc4)n3)cc2)cn1,3%
14,CCN(Cc1ccccc1)C1CCN(Cc2cc(Br)ccc2O)CC1,97% (active)
15,O=C(Nc1ccc(OC2CCN(Cc3ccc(F)cc3)CC2)c(Cl)c1)c1ccccc1,89% (active)
16,COc1ccccc1NC(=O)NC1CCN(CCCCCNC(=O)/C=C/c2ccc(Cl)c(Cl)c2)CC1,15%
17,CCOC(=O)NC1=NC(C)(C)N(OCCCOc2ccc(C)cc2C)C(NC(=O)OCC)=N1,98% (active)
18,Cc1ccc2c(c1)c(-c1ccccc1)c(-c1ccccc1)n2CC(O)CN1CCN(CC=Cc2ccccc2)CC1 (stereo not given),98% (active)
19,COc1ccc2nccc(NC(=O)C3(O)CCC(NCc4ccc5c(c4)NCCS5)CC3)c2n1 (stereo not given),64% (active)
20,O=C(NCc1ccc(F)cc1)c1cnc(N2CCN(c3ccncc3)CC2)c(Cl)c1,44%

row,SMILES,growth inhibition
1,CC1(C)N=C(N)N=C(N)N1OCCc1ccccc1,95% (active)
2,Cc1ccccc1C1CCN(C2CCC(NC(=O)c3cc4cc(C(C)C)ccc4[nH]3)CC2)CC1 (stereo not given),100% (active)
3,O=C(NCC1CCN(Cc2cccc(C(F)(F)F)c2)C1)c1cc(-c2cccc(Cl)c2)cs1 (stereo not given),14%
4,COc1ccc(CCNCCCCCCNCCc2ccc(Cl)c3ccccc23)cc1OC,28%
5,Cn1nccc1C(=O)NCCNCc1cccc(-c2csc(-c3nc4ccccc4[nH]3)c2)c1,2%
6,c1ccc(COc2ccccc2COc2ccccc2-c2ccc3cccnc3n2)cc1,95% (active)
7,O=C(/C=C/c1ccc(Cl)c(Cl)c1)NCCCCCN1CCC(NC(=O)Nc2ccc(F)c(Cl)c2)CC1,11%
8,CN(C)Cc1cccc2[nH]c(-c3csc(Cc4cc(Cl)ccc4OCc4ccccc4)n3)nc12,77% (active)
9,Cc1c(-c2cccc(C(C)(C)NC3CCN(Cc4ccccc4)CC3)c2)cnc(N)c1C,39%
10,CCc1sc(N2CCN(C)CC2)nc1C(=O)Nc1ccc(F)cc1C(F)(F)F,98% (active)
11,Cc1cc(NN=Cc2cccc(Cl)c2)c2cc(F)ccc2n1,100% (active)
12,COc1cccc(C(=O)NCCc2cccc(Cl)c2)c1Oc1ccccc1,90% (active)
13,CCc1cccc(NC(=O)/C=C/c2ccc3c(c2)CN(C)CC3)c1,91% (active)
14,CC1CN(Cc2csc(Nc3ccccc3)n2)CC(C)O1 (stereo not given),81% (active)
15,CCCCCCCCc1c(C)[nH]c(C)c(I)c1=O,77% (active)
16,CCc1cc2c3c(N)nc(N)nc3ccc2n1CC,-2%
17,Cc1cc(-c2ccc3c(c2)CCN(CCC2CCC(NC(=O)/C=C/c4cccc(Cl)c4)CC2)CC3)on1 (stereo not given),49%
18,CCCCCCc1cnc2nc(N)nc(N)c2c1C,20%
19,N#Cc1ccc(NC(=O)NC2CCN(CCCCCNC(=O)/C=C/c3ccc(Cl)c(Cl)c3)CC2)cc1,4%
20,CN1CCN(CCNc2c3ccccc3nc3c2ccc2ccccc23)CC1,66% (active)

# Experiment: HepG2 cytotoxicity, primary screen, cytotoxicity control for P. falciparum antimalarial project, cell-based, ATP luminescence (AID 2303;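 active = inhibition above 50%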;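 also: 0% = DMSO wells and 100% = digitonin-killed cells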)
# Conditions: HepG2 viability, 24-48 h, at 10 µM, hits give high values
row,SMILES,inhibition
1,O=C(Nc1ccc2nccc(N3CCN4CCC[C@H]4C3)c2c1)c1ccc(Cl)c(Cl)c1,18%
2,NC(=O)c1cccc(C(=O)Nc2cccc(-c3ccc(-c4nc5ccccc5[nH]4)s3)c2)c1,37%
3,COc1ccc(CCNCCCCCCNCCc2ccc(-c3ccccc3)cc2)cc1OC,100% (active)
4,CC(ON1C(N)=NC(N)=NC1(C)C)c1ccccc1 (stereo not given),65% (active)
5,CC(C)CCN1CCC(Oc2cccc(NC(=O)c3ccc(C(F)(F)F)cc3)c2)CC1,39%
6,CCc1cn2c3c(cc(C(=O)N[C@@H](Cc4ccccc4)[C@H](O)CNC4CC4)cc13)N(CC)S(=O)(=O)CC2,13%
7,Cc1cccc2[nH]c(-c3ccc(-c4cccc(NC(=O)C(C)CN(C)C)c4)s3)nc12 (stereo not given),12%
8,CCn1c(C(C)C)cc2c3c(N)nc(N)nc3ccc21,67% (active)
9,COc1ccc(NC(=O)Nc2cccc(-c3ccc(-c4nc5c(C)cccc5[nH]4)s3)c2)cc1,23%
10,C=C(C)C1CC=C(CN2CCC(N3CCc4cc(NC(=O)c5cc(C)on5)ccc43)C2)CC1 (stereo not given),26%
11,O=C(Nc1ccccc1Cl)c1cc2ccccc2cc1O,2%
12,CCCCN1CCN(Cc2cccc(NC(=O)c3ccc(Cl)c(Cl)c3)c2)CC1,21%
13,c1cn(-c2ccc(CNc3nccc(Nc4ccc(OCCN5CCOCC5)cc4)n3)cc2)cn1,2%
14,CCN(Cc1ccccc1)C1CCN(Cc2cc(Br)ccc2O)CC1,6%
15,O=C(Nc1ccc(OC2CCN(Cc3ccc(F)cc3)CC2)c(Cl)c1)c1ccccc1,16%
16,COc1ccccc1NC(=O)NC1CCN(CCCCCNC(=O)/C=C/c2ccc(Cl)c(Cl)c2)CC1,4%
17,CCOC(=O)NC1=NC(C)(C)N(OCCCOc2ccc(C)cc2C)C(NC(=O)OCC)=N1,63% (active)
18,Cc1ccc2c(c1)c(-c1ccccc1)c(-c1ccccc1)n2CC(O)CN1CCN(CC=Cc2ccccc2)CC1 (stereo not given),0%
19,COc1ccc2nccc(NC(=O)C3(O)CCC(NCc4ccc5c(c4)NCCS5)CC3)c2n1 (stereo not given),1%
20,O=C(NCc1ccc(F)cc1)c1cnc(N2CCN(c3ccncc3)CC2)c(Cl)c1,30%

row,SMILES,inhibition
1,CC1(C)N=C(N)N=C(N)N1OCCc1ccccc1,70% (active)
2,Cc1ccccc1C1CCN(C2CCC(NC(=O)c3cc4cc(C(C)C)ccc4[nH]3)CC2)CC1 (stereo not given),100% (active)
3,O=C(NCC1CCN(Cc2cccc(C(F)(F)F)c2)C1)c1cc(-c2cccc(Cl)c2)cs1 (stereo not given),15%
4,COc1ccc(CCNCCCCCCNCCc2ccc(Cl)c3ccccc23)cc1OC,100% (active)
5,Cn1nccc1C(=O)NCCNCc1cccc(-c2csc(-c3nc4ccccc4[nH]3)c2)c1,30%
6,c1ccc(COc2ccccc2COc2ccccc2-c2ccc3cccnc3n2)cc1,-6%
7,O=C(/C=C/c1ccc(Cl)c(Cl)c1)NCCCCCN1CCC(NC(=O)Nc2ccc(F)c(Cl)c2)CC1,98% (active)
8,CN(C)Cc1cccc2[nH]c(-c3csc(Cc4cc(Cl)ccc4OCc4ccccc4)n3)nc12,14%
9,Cc1c(-c2cccc(C(C)(C)NC3CCN(Cc4ccccc4)CC3)c2)cnc(N)c1C,14%
10,CCc1sc(N2CCN(C)CC2)nc1C(=O)Nc1ccc(F)cc1C(F)(F)F,-1%
11,Cc1cc(NN=Cc2cccc(Cl)c2)c2cc(F)ccc2n1,1%
12,COc1cccc(C(=O)NCCc2cccc(Cl)c2)c1Oc1ccccc1,28%
13,CCc1cccc(NC(=O)/C=C/c2ccc3c(c2)CN(C)CC3)c1,8%
14,CC1CN(Cc2csc(Nc3ccccc3)n2)CC(C)O1 (stereo not given),4%
15,CCCCCCCCc1c(C)[nH]c(C)c(I)c1=O,5%
16,CCc1cc2c3c(N)nc(N)nc3ccc2n1CC,62% (active)
17,Cc1cc(-c2ccc3c(c2)CCN(CCC2CCC(NC(=O)/C=C/c4cccc(Cl)c4)CC2)CC3)on1 (stereo not given),16%
18,CCCCCCc1cnc2nc(N)nc(N)c2c1C,67% (active)
19,N#Cc1ccc(NC(=O)NC2CCN(CCCCCNC(=O)/C=C/c3ccc(Cl)c(Cl)c3)CC2)cc1,15%
20,CN1CCN(CCNc2c3ccccc3nc3c2ccc2ccccc23)CC1,76% (active)
